# Test results from PubChem BioAssay (NCI).
# Compounds without any hit were thinned out: in the full panel of roughly 79,000, 15% have a hit. Unmarked numbers belong to inactive results. The source made the active and inactive calls. No stated cut-off is given here; in the data, active means growth inhibition above about 70%; inactive means the rest.
# How the values were obtained:
# [1] = NCI Yeast Anticancer Drug Screen. Data for the rad52 strain (AID 147);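 further: 0% = growth of vehicle-treated control cultures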; conditions: S. cerevisiae rad52 mutant growth inhibition, stronger effect = higher value
# Outline: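 Growth of repair-deficient yeast cells was compared between compound-treated and vehicle-treated cultures to give percent inhibition.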
# [2] = NCI Yeast Anticancer Drug Screen. Data for the rad50EPP+ strain (AID 151);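 further: 0% = growth of vehicle-treated control cultures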; conditions: S. cerevisiae rad50 mutant strain, stronger effect = higher value
# Outline: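 Measured: growth inhibition of rad50EPP+ yeast. Reference: vehicle-treated controls. Screen uses strains with defined genetic alterations in DNA damage repair or cell cycle control.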
# [3] = NCI Yeast Anticancer Drug Screen. Data for the mgt1 strain (AID 153); conditions: S. cerevisiae mgt1 mutant growth inhibition, stronger effect = higher value
# Outline: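 Compounds were applied to mgt1 mutant yeast, and growth was then compared against vehicle-treated control cultures to give percent inhibition.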
# [4] = NCI Yeast Anticancer Drug Screen. Data for the rad50 strain (AID 155);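 further: 0% = growth of vehicle-only cultures of the same strain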; conditions: S. cerevisiae rad50 strain growth inhibition, stronger effect = higher value
# Outline: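 Cells are treated with compound, grown, and their growth is then scored against vehicle-only cultures of the same repair-deficient yeast strain.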
# [5] = NCI Yeast Anticancer Drug Screen. Data for the mec2-1 strain (AID 157); conditions: S. cerevisiae mec2-1 strain, stronger effect = higher value
# Outline: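 Compounds were applied to mec2-1 yeast cells. Their growth was then compared with that of vehicle-treated cultures to give growth inhibition.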
# [6] = NCI Yeast Anticancer Drug Screen. Data for the rad14 strain (AID 159);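 further: 0% = growth of vehicle-treated control cultures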; conditions: S. cerevisiae rad14 strain growth inhibition, stronger effect = higher value
# Outline: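 Readout: yeast growth inhibition, referenced to vehicle-only cultures. Strain bears a defined alteration in DNA damage repair.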
# [7] = NCI Yeast Anticancer Drug Screen. Data for the sgs1 mgt1 strain (AID 161);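 further: 0% = growth of cultures given vehicle only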; conditions: S. cerevisiae sgs1 mgt1 strain, stronger effect = higher value
# Outline: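 This yeast growth screen uses a strain with defined DNA-repair lesions; compound-treated growth is compared with vehicle-treated growth.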
# [8] = NCI Yeast Anticancer Drug Screen. Data for the CLN2oe strain (AID 163);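 further: 0% = growth of vehicle-only control cultures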; conditions: S. cerevisiae CLN2oe strain, stronger effect = higher value
# Outline: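 Cells of an engineered yeast line with disturbed cell-cycle regulation are treated with compound. Inhibition of growth is then calculated relative to the vehicle-treated reference.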
# [9] = NCI Yeast Anticancer Drug Screen. Data for the cln2 rad14 strain (AID 165);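 further: 0% = growth equal to vehicle treated cultures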; conditions: S. cerevisiae cln2 rad14 strain, stronger effect = higher value
# Outline: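 Strain: cln2 rad14 yeast, altered in cell cycle control and DNA damage repair. Read-out: growth inhibition vs vehicle.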
# [10] = NCI Yeast Anticancer Drug Screen. Data for the bub3 strain (AID 167); conditions: S. cerevisiae bub3 mutant strain, stronger effect = higher value
# Outline: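 Part of a panel of yeast mutants defective in DNA damage repair or cell cycle regulation. Each strain is grown with compound, and inhibition is calculated relative to solvent-treated cultures.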
# [11] = NCI Yeast Anticancer Drug Screen. Data for the wt2 strain (AID 169);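 further: 0% = growth of vehicle-treated yeast cultures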; conditions: S. cerevisiae wt2 strain growth inhibition, stronger effect = higher value
# Outline: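 Growth of compound-treated yeast is measured and expressed as inhibition relative to vehicle-only controls.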
# [12] = NCI Yeast Anticancer Drug Screen. Data for the sgs1 strain (AID 173);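 further: 0% = growth of vehicle-only control cultures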; conditions: S. cerevisiae sgs1 mutant, stronger effect = higher value
# Outline: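 Strain with an altered DNA repair or cell cycle pathway exposed to compound. Growth then measured. Value = inhibition versus vehicle control.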
# [13] = NCI Yeast Anticancer Drug Screen. Data for the mlh1 rad18 strain (AID 175); conditions: S. cerevisiae mlh1 rad18 strain growth inhibition, stronger effect = higher value
# Outline: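 A repair-deficient yeast strain is exposed to test compound, and growth is scored relative to vehicle-treated controls.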
# [14] = NCI Yeast Anticancer Drug Screen. Data for the rad18 strain (AID 177); conditions: S. cerevisiae rad18 mutant growth inhibition, stronger effect = higher value
# Outline: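 DNA-repair-defective yeast; compound treatment; growth inhibition scored against vehicle.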
# [15] = NCI Yeast Anticancer Drug Screen. Data for the wt1 strain (AID 149);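 further: 0% = growth of vehicle-treated wt1 cultures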; conditions: S. cerevisiae wt1 strain (SPY 50644) growth inhibition, stronger effect = higher value
# Outline: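 The wt1 strain was treated with compounds, and growth was compared with vehicle-treated cultures to give inhibition.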
# [16] = NCI Yeast Anticancer Drug Screen. Data for the mlh1 strain (AID 171);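 further: 0% = growth of vehicle-treated control cultures of the same strain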; conditions: S. cerevisiae mlh1 strain growth inhibition, stronger effect = higher value
# Outline: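 Test agents were incubated with yeast bearing a defined DNA damage repair or cell cycle control alteration; values are growth inhibition normalised to vehicle-treated cultures.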
# [17] = at 5.0 µM (retest, dose inferred, filed as 0.5)
# [18] = at 50.0 µM (retest, dose inferred, filed as 5.0)
smiles,measurement,setting,value
Cc1c(C(Cc2ccccc2N(C)C(=O)/C=C\C(=O)O)c2c[nH]c3ccccc23)c2ccccc2n1C (stereo unspecified),growth inhibition,[1]; at 1.2 µM,-5%
same,growth inhibition,[1]; at 3.7 µM,0%
same,growth inhibition,[1]; at 11.0 µM,0%
same,growth inhibition,[1]; at 33.0 µM,7%
same,growth inhibition,[1]; at 100.0 µM,36%
same,growth inhibition,[2]; at 1.2 µM,-6%
same,growth inhibition,[2]; at 3.7 µM,-4%
same,growth inhibition,[2]; at 11.0 µM,-6%
same,growth inhibition,[2]; at 33.0 µM,-6%
same,growth inhibition,[2]; at 100.0 µM,4%
same,growth inhibition,[3]; at 1.2 µM,-3%
same,growth inhibition,[3]; at 3.7 µM,-3%
same,growth inhibition,[3]; at 11.0 µM,-2%
same,growth inhibition,[3]; at 33.0 µM,5%
same,growth inhibition,[3]; at 100.0 µM,65%
same,growth inhibition,[4]; at 1.2 µM,1%
same,growth inhibition,[4]; at 3.7 µM,-2%
same,growth inhibition,[4]; [17],-12%
same,growth inhibition,[4]; at 11.0 µM,-9%
same,growth inhibition,[4]; at 33.0 µM,8%
same,growth inhibition,[4]; [18],-12%
same,growth inhibition,[4]; at 50.0 µM,87.8% (active)
same,growth inhibition,[4]; at 100.0 µM,37%
same,growth inhibition,[5]; at 1.2 µM,-2%
same,growth inhibition,[5]; at 3.7 µM,-4%
same,growth inhibition,[5]; [17],8%
same,growth inhibition,[5]; at 11.0 µM,-5%
same,growth inhibition,[5]; at 33.0 µM,2%
same,growth inhibition,[5]; [18],8%
same,growth inhibition,[5]; at 50.0 µM,86.8% (active)
same,growth inhibition,[5]; at 100.0 µM,51%
same,growth inhibition,[6]; at 1.2 µM,-3%
same,growth inhibition,[6]; at 3.7 µM,-11%
same,growth inhibition,[6]; at 11.0 µM,-14%
same,growth inhibition,[6]; at 33.0 µM,-13%
same,growth inhibition,[6]; at 100.0 µM,33%
same,growth inhibition,[7]; [17],-16%
same,growth inhibition,[7]; [18],-16%
same,growth inhibition,[7]; at 50.0 µM,86.9% (active)
same,growth inhibition,[8]; at 1.2 µM,-11%
same,growth inhibition,[8]; at 3.7 µM,-2%
same,growth inhibition,[8]; at 11.0 µM,-9%
same,growth inhibition,[8]; at 33.0 µM,-4%
same,growth inhibition,[8]; at 100.0 µM,42%
same,growth inhibition,[9]; [17],38%
same,growth inhibition,[9]; [18],38%
same,growth inhibition,[9]; at 50.0 µM,88.1% (active)
same,growth inhibition,[10]; at 1.2 µM,-9%
same,growth inhibition,[10]; at 3.7 µM,-6%
same,growth inhibition,[10]; [17],-6%
same,growth inhibition,[10]; at 11.0 µM,4%
same,growth inhibition,[10]; at 33.0 µM,6%
same,growth inhibition,[10]; [18],-6%
same,growth inhibition,[10]; at 50.0 µM,85.5% (active)
same,growth inhibition,[10]; at 100.0 µM,30%
same,growth inhibition,[11]; at 1.2 µM,-3%
same,growth inhibition,[11]; at 3.7 µM,-4%
same,growth inhibition,[11]; at 11.0 µM,-5%
same,growth inhibition,[11]; at 33.0 µM,3%
same,growth inhibition,[11]; at 100.0 µM,49%
same,growth inhibition,[12]; at 1.2 µM,-5%
same,growth inhibition,[12]; at 3.7 µM,-4%
same,growth inhibition,[12]; at 11.0 µM,-3%
same,growth inhibition,[12]; at 33.0 µM,7%
same,growth inhibition,[12]; at 100.0 µM,46%
same,growth inhibition,[13]; [17],-9%
same,growth inhibition,[13]; [18],-9%
same,growth inhibition,[13]; at 50.0 µM,78% (active)
same,growth inhibition,[14]; at 1.2 µM,-14%
same,growth inhibition,[14]; at 3.7 µM,-14%
same,growth inhibition,[14]; at 11.0 µM,-8%
same,growth inhibition,[14]; at 33.0 µM,0%
same,growth inhibition,[14]; at 100.0 µM,42%
[N-]=[N+]=NC1=C(c2ccccn2)C(=O)c2cccc3cccc1c23,growth inhibition,[1]; at 1.2 µM,2%
same,growth inhibition,[1]; at 3.7 µM,4%
same,growth inhibition,[1]; at 11.0 µM,24%
same,growth inhibition,[1]; at 33.0 µM,50%
same,growth inhibition,[1]; at 100.0 µM,75% (active)
same,growth inhibition,[15]; at 1.2 µM,2%
same,growth inhibition,[15]; at 3.7 µM,4%
same,growth inhibition,[15]; at 11.0 µM,5%
same,growth inhibition,[15]; at 33.0 µM,14%
same,growth inhibition,[15]; at 100.0 µM,34%
same,growth inhibition,[3]; at 1.2 µM,-3%
same,growth inhibition,[3]; at 3.7 µM,-1%
same,growth inhibition,[3]; at 11.0 µM,19%
same,growth inhibition,[3]; at 33.0 µM,10%
same,growth inhibition,[3]; at 100.0 µM,41%
same,growth inhibition,[4]; at 1.2 µM,2%
same,growth inhibition,[4]; at 3.7 µM,3%
same,growth inhibition,[4]; [17],7%
same,growth inhibition,[4]; at 11.0 µM,5%
same,growth inhibition,[4]; at 33.0 µM,53%
same,growth inhibition,[4]; [18],71% (active)
same,growth inhibition,[4]; at 50.0 µM,67.2%
same,growth inhibition,[4]; at 100.0 µM,71% (active)
same,growth inhibition,[5]; at 1.2 µM,5%
same,growth inhibition,[5]; at 3.7 µM,7%
same,growth inhibition,[5]; [17],-5%
same,growth inhibition,[5]; at 11.0 µM,14%
same,growth inhibition,[5]; at 33.0 µM,37%
same,growth inhibition,[5]; [18],40%
same,growth inhibition,[5]; at 50.0 µM,63.8%
same,growth inhibition,[5]; at 100.0 µM,61%
same,growth inhibition,[6]; at 1.2 µM,2%
same,growth inhibition,[6]; at 3.7 µM,5%
same,growth inhibition,[6]; at 11.0 µM,11%
same,growth inhibition,[6]; at 33.0 µM,26%
same,growth inhibition,[6]; at 100.0 µM,63%
same,growth inhibition,[7]; [17],-7%
same,growth inhibition,[7]; [18],28%
same,growth inhibition,[7]; at 50.0 µM,71.4% (active)
same,growth inhibition,[8]; at 1.2 µM,-3%
same,growth inhibition,[8]; at 3.7 µM,1%
same,growth inhibition,[8]; at 11.0 µM,5%
same,growth inhibition,[8]; at 33.0 µM,35%
same,growth inhibition,[8]; at 100.0 µM,74% (active)
same,growth inhibition,[9]; [17],38%
same,growth inhibition,[9]; [18],31%
same,growth inhibition,[9]; at 50.0 µM,67%
same,growth inhibition,[10]; at 1.2 µM,-1%
same,growth inhibition,[10]; at 3.7 µM,4%
same,growth inhibition,[10]; [17],-11%
same,growth inhibition,[10]; at 11.0 µM,18%
same,growth inhibition,[10]; at 33.0 µM,24%
same,growth inhibition,[10]; [18],59%
same,growth inhibition,[10]; at 50.0 µM,69.6%
same,growth inhibition,[10]; at 100.0 µM,61%
same,growth inhibition,[11]; at 1.2 µM,-1%
same,growth inhibition,[11]; at 3.7 µM,-1%
same,growth inhibition,[11]; at 11.0 µM,5%
same,growth inhibition,[11]; at 33.0 µM,26%
same,growth inhibition,[11]; at 100.0 µM,63%
same,growth inhibition,[16]; at 1.2 µM,4%
same,growth inhibition,[16]; at 3.7 µM,-2%
same,growth inhibition,[16]; at 11.0 µM,7%
same,growth inhibition,[16]; at 33.0 µM,19%
same,growth inhibition,[16]; at 100.0 µM,42%
same,growth inhibition,[12]; at 1.2 µM,-2%
same,growth inhibition,[12]; at 3.7 µM,1%
same,growth inhibition,[12]; at 11.0 µM,6%
same,growth inhibition,[12]; at 33.0 µM,37%
same,growth inhibition,[12]; at 100.0 µM,67%
same,growth inhibition,[13]; [17],4%
same,growth inhibition,[13]; [18],52%
same,growth inhibition,[13]; at 50.0 µM,59%
same,growth inhibition,[14]; at 1.2 µM,0%
same,growth inhibition,[14]; at 3.7 µM,6%
same,growth inhibition,[14]; at 11.0 µM,12%
same,growth inhibition,[14]; at 33.0 µM,58%
same,growth inhibition,[14]; at 100.0 µM,85% (active)
